The values that follow come from PubChem BioAssay.

For test [1], the target named is Peroxisome proliferator-activated receptor gamma (Homo sapiens) (UniProt P37231). The experiment in a line: retested PPARg-SRC-2 recruitment enhancers – biochemical, HTS, confirmation (AID 1297; in the data active means activation above about 22%;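 further: 0% = vehicle alone and 100% = reference agonist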). The note with it: biochemical SRC-2 recruitment by PPARgamma; at 8 µM; hits give high values.
The target is the same in test [2]. The test can be described thus: retest of SRC-1 recruitment enhancers for PPARgamma – biochemical, confirmation (AID 1300).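 Further: 0% = vehicle wells and 100% = reference agonist.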 Particulars: PPARgamma–SRC-1 coactivator recruitment biochemical assay; at 8 µM; hits give high values.
The target in test [3] is Peroxisome proliferator-activated receptor gamma (Homo sapiens) + Nuclear receptor coactivator 3 (Homo sapiens) (UniProt P37231+Q9Y6Q9). The experiment in a line: agonists promoting SRC-3 binding to PPARgamma – biochemical, confirmation (AID 1301; in the data active means activation above about 24%;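 further: 0% = vehicle wells and 100% = reference agonist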). The note with it: biochemical PPARgamma-SRC-3 coactivator recruitment, agonist mode; at 8 µM; hits give high values.
Chain of Peroxisome proliferator-activated receptor gamma (Homo sapiens) + Nuclear receptor coactivator 3 (Homo sapiens) (P37231 whole entry, looked up): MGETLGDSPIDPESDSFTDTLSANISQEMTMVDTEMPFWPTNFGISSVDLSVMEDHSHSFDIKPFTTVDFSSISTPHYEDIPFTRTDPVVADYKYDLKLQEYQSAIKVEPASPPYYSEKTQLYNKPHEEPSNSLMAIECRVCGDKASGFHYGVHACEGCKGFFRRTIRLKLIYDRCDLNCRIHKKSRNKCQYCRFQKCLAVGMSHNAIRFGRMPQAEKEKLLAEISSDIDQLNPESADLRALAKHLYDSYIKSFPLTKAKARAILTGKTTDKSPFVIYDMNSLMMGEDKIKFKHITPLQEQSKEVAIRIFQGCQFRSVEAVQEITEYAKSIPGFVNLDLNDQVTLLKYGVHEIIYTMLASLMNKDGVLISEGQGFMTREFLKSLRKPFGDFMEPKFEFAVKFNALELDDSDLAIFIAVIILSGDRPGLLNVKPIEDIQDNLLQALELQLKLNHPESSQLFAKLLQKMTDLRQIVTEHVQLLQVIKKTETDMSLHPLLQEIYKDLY
Chain of Peroxisome proliferator-activated receptor gamma (Homo sapiens) + Nuclear receptor coactivator 3 (Homo sapiens) (Q9Y6Q9 whole entry, looked up): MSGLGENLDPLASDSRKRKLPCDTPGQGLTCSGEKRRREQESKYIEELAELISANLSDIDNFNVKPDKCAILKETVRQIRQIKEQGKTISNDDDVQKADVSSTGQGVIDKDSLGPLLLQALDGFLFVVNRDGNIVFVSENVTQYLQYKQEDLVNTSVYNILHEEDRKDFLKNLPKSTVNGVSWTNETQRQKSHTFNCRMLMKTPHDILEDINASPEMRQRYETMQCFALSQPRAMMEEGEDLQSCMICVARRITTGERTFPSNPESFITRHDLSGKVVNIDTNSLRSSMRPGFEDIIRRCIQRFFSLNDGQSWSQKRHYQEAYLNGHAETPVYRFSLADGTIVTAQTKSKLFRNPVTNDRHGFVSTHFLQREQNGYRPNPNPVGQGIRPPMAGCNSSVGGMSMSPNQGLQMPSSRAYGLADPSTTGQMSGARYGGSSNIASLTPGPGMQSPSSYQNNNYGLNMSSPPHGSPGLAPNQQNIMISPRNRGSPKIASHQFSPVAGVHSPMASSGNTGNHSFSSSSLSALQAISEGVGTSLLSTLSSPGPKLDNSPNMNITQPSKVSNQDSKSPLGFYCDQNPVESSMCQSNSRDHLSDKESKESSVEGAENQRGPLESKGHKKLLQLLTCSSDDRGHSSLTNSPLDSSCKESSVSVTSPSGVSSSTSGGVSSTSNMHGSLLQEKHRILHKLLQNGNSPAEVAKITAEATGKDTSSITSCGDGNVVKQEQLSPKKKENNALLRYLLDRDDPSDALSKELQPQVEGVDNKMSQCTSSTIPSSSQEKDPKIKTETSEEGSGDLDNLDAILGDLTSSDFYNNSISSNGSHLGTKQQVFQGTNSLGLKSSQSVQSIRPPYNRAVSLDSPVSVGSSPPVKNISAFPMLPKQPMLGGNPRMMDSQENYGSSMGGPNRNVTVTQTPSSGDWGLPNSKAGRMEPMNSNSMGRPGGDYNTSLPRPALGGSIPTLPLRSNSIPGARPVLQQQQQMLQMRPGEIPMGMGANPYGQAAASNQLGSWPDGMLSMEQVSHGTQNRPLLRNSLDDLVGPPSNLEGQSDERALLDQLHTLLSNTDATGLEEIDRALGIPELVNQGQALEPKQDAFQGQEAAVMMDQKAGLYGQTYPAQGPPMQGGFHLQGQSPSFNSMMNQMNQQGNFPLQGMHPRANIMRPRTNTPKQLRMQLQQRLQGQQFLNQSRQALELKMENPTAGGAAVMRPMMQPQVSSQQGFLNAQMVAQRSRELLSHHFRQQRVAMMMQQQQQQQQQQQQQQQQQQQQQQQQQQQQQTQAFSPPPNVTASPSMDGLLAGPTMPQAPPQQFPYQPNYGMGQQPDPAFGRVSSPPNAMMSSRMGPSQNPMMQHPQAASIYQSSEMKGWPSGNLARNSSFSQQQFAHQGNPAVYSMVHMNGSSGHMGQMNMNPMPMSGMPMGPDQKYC
For test [4], the system named is Fam108b (Abhd17b) serine hydrolase [Mus musculus]. The experiment in a line: inhibition of Fam108b (Abhd17b) hydrolase – biochemical, fluorescence polarization, triplicate, counter-screen for RBBP9 inhibitor project, confirmation (AID 1978;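 active means inhibition above a limit from the primary screen, the mean over all compounds plus 3 SD, cut at about 19% in these data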;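 further: 0% = median of active Fam108b wells and 100% = catalytically dead S170A mutant; inhibitors free the probe so polarization falls as inhibition rises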). The note with it: recombinant Fam108b, FP-Rh probe fluorescence polarization; at 9.51 µM; hits give high values. On the technique in general: Fluorescence polarisation rises when a labelled molecule tumbles more slowly, as on binding a larger partner.

Test [5] concerns the target Bcl-2-like protein 1 (Homo sapiens) (UniProt Q07817). The experiment in a line: Bcl-xL BH3-peptide displacement, hit confirmation – biochemical, fluorescence polarization, counter-screen for MCL1 inhibitor project (AID 2166;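 active means inhibition above a cutoff equal to the mean inhibition of all tested compounds plus 3 SD, cut at about 30% in these data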). Particulars: GST-Bcl-xL / FITC-Bim BH3 peptide FP binding; at 10.9 µM; hits give high values.
Test [6] addresses Induced myeloid leukemia cell differentiation protein Mcl-1 (Homo sapiens) (UniProt Q07820). The experiment in a line: MCL1-BIM peptide interaction disruptors – biochemical, fluorescence polarization, triplicate, confirmation (AID 2168;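 active means inhibition above the average of all tested compounds plus 3 SD, cut at about 40% in these data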;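 further: 0% = DMSO wells and 100% = unlabeled Bim-BH3 control peptide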). The note with it: GST-MCL1 / FITC-Bim-BH3 fluorescence polarization; at 10.9 µM; hits give high values.
Test [7] deals with Photoreceptor-specific nuclear receptor (Homo sapiens) (UniProt Q9Y5X4). The experiment in a line: corepressor-releasing ligands of human NR2E3 – biochemical, TR-FRET, confirmation (AID 2379). The note with it: cell-free NR2E3 corepressor release, 5 h, at 3.98 µM, hits give high values. A general note: In TR-FRET formats the signal depends on donor and acceptor labels being close together.
Chain of Photoreceptor-specific nuclear receptor (Homo sapiens) (Q9Y5X4 whole entry, looked up): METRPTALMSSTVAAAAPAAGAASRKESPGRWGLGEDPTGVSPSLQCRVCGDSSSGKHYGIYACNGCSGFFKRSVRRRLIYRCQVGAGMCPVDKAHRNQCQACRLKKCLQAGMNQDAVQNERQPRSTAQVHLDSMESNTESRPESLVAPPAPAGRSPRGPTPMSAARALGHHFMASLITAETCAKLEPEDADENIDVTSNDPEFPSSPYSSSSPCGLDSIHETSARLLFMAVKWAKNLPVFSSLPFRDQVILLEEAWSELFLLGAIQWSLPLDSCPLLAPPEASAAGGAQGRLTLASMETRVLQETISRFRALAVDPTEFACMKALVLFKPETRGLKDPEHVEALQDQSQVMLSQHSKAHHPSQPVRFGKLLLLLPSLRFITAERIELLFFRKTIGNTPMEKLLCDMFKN

For test [8], the target named is Peroxisome proliferator-activated receptor gamma (Homo sapiens) + Nuclear receptor corepressor 2 (Homo sapiens) (UniProt P37231+Q9Y618). The experiment in a line: agonists of PPARg-NCOR2 corepressor interaction, counter-screen for NR2E3 agonist project, biochemical, TR-FRET (AID 504787; in the data active means inhibition above about 20%;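 further: 0% = DMSO vehicle and 100% = wells without protein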). The note with it: TR-FRET PPARg-NCOR2 coregulator interaction, at 3.98 µM, hits give high values. (In general: A counterscreen serves to expose hits that act by an unwanted route or on another target.)

Test [9] deals with Sphingosine 1-phosphate receptor 4 (Homo sapiens) (UniProt O95977). The experiment in a line: blockers of human S1P4 signalling – cell-based, confirmation (AID 1524; in the data active means inhibition above about 30%). The note with it: S1P4-expressing cell line, antagonist mode, reporter read-out; at 4.98 µM; hits give high values.
Chain of Sphingosine 1-phosphate receptor 4 (Homo sapiens) (O95977 whole entry, looked up): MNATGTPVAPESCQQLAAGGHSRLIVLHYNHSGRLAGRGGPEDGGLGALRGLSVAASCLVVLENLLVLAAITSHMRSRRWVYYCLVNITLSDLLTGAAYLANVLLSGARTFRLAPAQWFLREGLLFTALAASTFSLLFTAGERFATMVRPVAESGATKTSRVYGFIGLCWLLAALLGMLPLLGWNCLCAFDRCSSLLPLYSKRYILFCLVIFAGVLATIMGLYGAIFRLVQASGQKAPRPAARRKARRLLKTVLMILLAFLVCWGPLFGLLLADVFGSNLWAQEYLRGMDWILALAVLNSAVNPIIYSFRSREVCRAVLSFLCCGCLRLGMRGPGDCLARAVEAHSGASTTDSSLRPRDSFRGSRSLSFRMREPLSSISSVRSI
For test [10], the target named is Sphingosine 1-phosphate receptor 1 (Homo sapiens) (UniProt P21453). The experiment in a line: blockade of human S1P1 receptor – cell-based, counter-screen for S1P4 antagonist project (AID 1564; in the data active means inhibition above about 40%;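 further: receptor stimulated with S1P near its EC80; 0% = agonist stimulated wells and 100% = vehicle only wells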). Particulars: cell-based S1P1 antagonist counterscreen, at 4.98 µM, hits give high values.
Chain of Sphingosine 1-phosphate receptor 1 (Homo sapiens) (P21453 whole entry, looked up): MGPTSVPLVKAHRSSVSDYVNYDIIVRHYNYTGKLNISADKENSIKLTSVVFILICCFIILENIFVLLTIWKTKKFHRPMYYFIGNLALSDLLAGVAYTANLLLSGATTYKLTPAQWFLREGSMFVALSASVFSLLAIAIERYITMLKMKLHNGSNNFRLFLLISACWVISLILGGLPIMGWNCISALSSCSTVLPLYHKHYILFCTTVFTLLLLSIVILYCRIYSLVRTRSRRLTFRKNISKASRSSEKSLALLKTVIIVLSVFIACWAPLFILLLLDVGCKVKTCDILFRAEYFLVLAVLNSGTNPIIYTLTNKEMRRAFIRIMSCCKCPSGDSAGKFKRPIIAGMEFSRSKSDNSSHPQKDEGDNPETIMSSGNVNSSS

Molecules are shown by their SMILES. This is one part of the list. Values without a mark were called inactive. The source made the active and inactive calls. Unless noted, no stated cut-off is given here; in the data, active means activation above about 20%; inactive means the rest.

Chain of Peroxisome proliferator-activated receptor gamma (Homo sapiens) (P37231 whole entry, looked up): as the sequence (P37231 whole entry, looked up) above
Chain of Induced myeloid leukemia cell differentiation protein Mcl-1 (Homo sapiens) (Q07820 whole entry, looked up): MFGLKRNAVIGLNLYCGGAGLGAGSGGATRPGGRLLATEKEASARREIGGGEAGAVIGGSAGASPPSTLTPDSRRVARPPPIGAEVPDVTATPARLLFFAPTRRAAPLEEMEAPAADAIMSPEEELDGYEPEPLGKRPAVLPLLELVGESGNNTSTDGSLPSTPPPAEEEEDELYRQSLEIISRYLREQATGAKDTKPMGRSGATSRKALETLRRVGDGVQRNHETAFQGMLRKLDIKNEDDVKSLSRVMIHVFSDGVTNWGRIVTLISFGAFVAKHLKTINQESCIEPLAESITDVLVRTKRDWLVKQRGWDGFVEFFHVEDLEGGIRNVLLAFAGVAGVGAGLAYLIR
Chain of Bcl-2-like protein 1 (Homo sapiens) (Q07817 whole entry, looked up): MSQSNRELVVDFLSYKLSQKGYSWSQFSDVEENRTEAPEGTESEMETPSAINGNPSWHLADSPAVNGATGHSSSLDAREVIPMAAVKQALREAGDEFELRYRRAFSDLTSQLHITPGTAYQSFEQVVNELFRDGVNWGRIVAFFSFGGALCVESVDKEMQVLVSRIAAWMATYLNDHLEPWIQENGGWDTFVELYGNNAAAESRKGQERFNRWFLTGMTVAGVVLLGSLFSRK

With `CCn1c(SCC(=O)Nc2cccc(F)c2)nnc1-c1cc2cc(Br)ccc2o1`, the activation was 18% in test [1], 15% in test [2] and 14.3% in test [3].
Turning to `COC(=O)c1ccccc1SC1CC(=O)N(c2cccc(C)c2)C1=O` (stereo unspecified), the activation in test [1] was 0.78%; in test [2], -2.36%; in [3], 10.9%.
Consider `Cc1cc(C)c2c(c1)cc(C)c1nnc(SCC(=O)Nc3cc(C)on3)n12`, for which the figures for the activation in test [1], in test [2] and in [3] were 18.6%, 17.6% and 12.5%, respectively.
In the case of `CSc1c(SCc2ccccc2)cnn(Cc2ccccc2)c1=O`, the activation in test [1] was 34.4% (active); in test [2], 28.5% (active); in test [3], 25.9% (active). The inhibition was 0.05% in test [4], -5.91% in [5] and -3.67% in test [6].
Turning to `OCC1(CCc2ccccc2)CCN(Cc2ccc3nsnc3c2)CC1`, the activation in test [1] was 32.8% (active); in [2], 26.3% (active); in test [3], 22.9%.
Consider `CCN(/N=C/c1ccc(N(C)C)cc1)c1nc2ccccc2[nH]1`, for which the figures for the activation in [1], in test [2] and in test [3] were 9.9%, 6.2% and 6.08%, respectively.
Regarding `CC(=O)c1sc2nc(SCC(=O)N3CCCCC3)[nH]c(=O)c2c1C`, the values for the activation in test [1], in test [2] and in [3] were 27.4% (active), 20.8% (active) and 18.3%, respectively. The activation (reported as inhibition) in [7] is 17.4%. The inhibition in test [8] was 21.1% (active).
As to `C[C@@H](NC(=O)OC(C)(C)C)c1nnc(S(=O)(=O)Cc2ccccc2)o1`, the results for the inhibition in [9] and in test [10] were 83.4% (active) and 36.6%, respectively.
The matching figures for `Cc1cc2oc(C(=O)Nc3c(C)n(C)n(-c4ccccc4)c3=O)c(C)c2cc1Cl`: 63.1% (active) and 19.1%.
For `COc1ccc2c(Cl)c(-c3nnco3)sc2c1`, the activation is 20.4% in [1], 13.6% in test [2] and 13.6% in [3].
Take `Cn1c(-c2sc3cc(C(F)(F)F)cnc3c2-c2ccccc2)n[nH]c1=S`: the activation in test [1] was 89.8% (active); in test [2] it was 67% (active); in test [3], 53.5% (active).
Consider `O=C(Oc1ccccc1)Oc1ccc2c(c1)oc(=O)c1ccccc12`, for which the activation is 27.9% (active) in test [1], 16.1% in test [2] and 19.9% in [3]. The activation (reported as inhibition) in test [7] was 1.72%. Besides, the inhibition in test [8] was 6.42%.

Broadly, the inhibition is the drop in the measured response relative to a control, in per cent.
